Laboratory results taken from PubChem BioAssay AID725 (NMMLSC, 2007).
Out of some 1,300 compounds screened, fewer than 10 were called active. No rule for the calls is given here. Not all results are given here.

What follows are compounds tested against N-formyl peptide receptor 2 (Homo sapiens) (UniProt P25090) (assay: FPRL1 fluorescent ligand binding inhibitors, primary screen, selectivity assay for FPR ligand SAR project, cell-based, flow cytometry, HTS counterscreen (AID 725)). Settings: FPRL1-expressing cells, hits give high values, concentration not given here.
Sequence of N-formyl peptide receptor 2 (Homo sapiens) (P25090 whole entry, looked up): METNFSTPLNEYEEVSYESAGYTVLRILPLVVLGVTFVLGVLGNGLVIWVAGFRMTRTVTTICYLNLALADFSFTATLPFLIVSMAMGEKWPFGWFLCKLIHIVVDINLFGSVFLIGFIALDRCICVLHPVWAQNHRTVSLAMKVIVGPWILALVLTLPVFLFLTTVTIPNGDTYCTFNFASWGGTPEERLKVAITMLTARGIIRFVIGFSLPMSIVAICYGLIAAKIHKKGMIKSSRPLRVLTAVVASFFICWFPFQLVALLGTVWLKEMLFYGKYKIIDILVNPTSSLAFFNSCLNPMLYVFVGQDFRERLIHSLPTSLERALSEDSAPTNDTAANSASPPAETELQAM

SMILES | inhibition
Cc1ccc(C)c(-c2n[nH]n3c2nc(=O)c2ccccc23)c1 | -23.5% (inactive)
CN1CCC2(CC1)N=C(c1ccccc1)C(=S)N2C(=O)c1ccc(Cl)cc1 | -2% (inactive)
O=C1O[C@@H]2C[C@H]3C[C@@H]2[C@@H]1[C@H]3C(=O)N1CCc2ccccc21 | -14.7% (inactive)
CC(C)c1ccc(C2/C(=C(\O)c3ccc(F)cc3)C(=O)C(=O)N2CCN2CCOCC2)cc1 (stereo unspecified) | 5.6% (inactive)
O=C1C(=O)N(Cc2cccnc2)C(c2ccc(F)cc2)/C1=C(\O)c1ccccc1 (stereo unspecified) | 6.7% (inactive)
CCOC(=O)c1c(NC(=O)c2ccccc2C)sc2c1CCC(CC)C2 (stereo unspecified) | -9.3% (inactive)
CCOC(=O)c1c(NC(=O)c2ccc(Br)cc2)sc(C)c1C | 9.7% (inactive)
CC(C)CCN(Cc1ccco1)C(=O)c1noc2c1CCCC2 | -3% (inactive)
COc1cccc(NC(=O)C2CCC(=O)N2S(=O)(=O)c2ccccc2)c1 (stereo unspecified) | -2.9% (inactive)
O=C(C1=C(O)C(=O)N(CCN2CCOCC2)C1c1cccnc1)c1cccs1 (stereo unspecified) | -0.7% (inactive)
COc1ccc(C2C(C(=O)c3ccco3)=C(O)C(=O)N2c2nnc(C)s2)cc1OC (stereo unspecified) | 1.1% (inactive)
O=C1C(=O)N(CCCN2CCOCC2)C(c2cccc(Br)c2)/C1=C(\O)c1ccccc1 (stereo unspecified) | 5.8% (inactive)
Cc1cc(C)nc(/N=C(/NC(=O)c2ccccc2)Nc2cccc(Cl)c2)n1 | -4.7% (inactive)
COC(=O)c1c(NC(=O)c2cccc(Br)c2)sc(C)c1C | 3.3% (inactive)
O=C(Nc1cccc(C(=O)N(Cc2ccccc2)Cc2ccccc2)c1)[C@@H]1[C@H]2C[C@H]3[C@@H]1C(=O)O[C@H]3C2 | 3.8% (inactive)
Cc1ccc(N2C(=O)CSC2c2ccccc2F)cc1C (stereo unspecified) | -4.3% (inactive)
CCOC(=O)c1c(NC(=O)c2cccs2)sc2c1CCC(C(C)(C)C)C2 (stereo unspecified) | -4.5% (inactive)
O=C1C(=O)N(c2ccc(Br)cc2)C(c2ccc(Br)cc2)/C1=C(/O)c1ccccc1 (stereo unspecified) | 0.2% (inactive)
COc1ccc(C2/C(=C(/O)c3ccccc3)C(=O)C(=O)N2c2ccc(F)cc2)c(OC)c1 (stereo unspecified) | 3.6% (inactive)

SMILES | inhibition
CC(C)c1ccc(C2/C(=C(\O)c3ccccc3)C(=O)C(=O)N2c2nc3ccccc3s2)cc1 (stereo unspecified) | 0% (inactive)
COc1cccc(C2C(C(=O)c3cc4ccccc4o3)=C(O)C(=O)N2CCN2CCOCC2)c1 (stereo unspecified) | 2.7% (inactive)
Cc1cc(C)cc(N2C(=O)CSC2c2c(F)cccc2Cl)c1 (stereo unspecified) | -8.8% (inactive)
CCOC(=O)c1c(NC(=O)c2cccc(Cl)c2)sc2c1CCCC2 | 3.1% (inactive)
COC(=O)c1c(NC(=O)c2cccc(C)c2)sc2c1CCC(C)C2 (stereo unspecified) | -8.1% (inactive)
COC(=O)c1c(NC(=O)c2cccc(Cl)c2)sc2c1CCCC2 | 4.4% (inactive)
COC(=O)c1ccc(-c2ccco2)n1CC(=O)Nc1c(C)cc(C)cc1C | -13.6% (inactive)
CCCOc1ccc(C2C(C(=O)c3cc4ccccc4o3)=C(O)C(=O)N2CCN(C)C)cc1 (stereo unspecified) | -0.2% (inactive)
O=c1c(-c2ccc(Cl)cc2)c(C(F)(F)F)oc2c(CN3CCCCC3)c(O)ccc12 | 2.2% (inactive)
Cc1cccc(N2C(=O)CSC2c2ccc(Br)cc2)c1 (stereo unspecified) | -3.9% (inactive)
CCOc1ccc(C2/C(=C(/O)c3ccccc3)C(=O)C(=O)N2CC(C)O)cc1 (stereo unspecified) | -1.6% (inactive)
Cc1cc(C)c(NC(=O)CSc2nncn3c2cc2oc(C)cc23)c(C)c1 | 13.3% (inactive)
Nc1nonc1-c1nc2ccccc2n1CC(=O)Nc1ccccc1Cl | -1.8% (inactive)
CN(C)c1ccc(C2C(C(=O)c3ccco3)=C(O)C(=O)N2CC2CCCO2)cc1 (stereo unspecified) | -0.8% (inactive)
O=C1c2cccc3cccc(c23)N1S(=O)(=O)c1ccccc1 | -5% (inactive)
CCc1c(C)nc2c(-c3ccc(OC)c(OC)c3)c(C)[nH]n2c1=O | -1.3% (inactive)
Cc1nnc(N2C(=O)C(=O)/C(=C(/O)c3ccccc3)C2c2ccc(Cl)cc2)s1 (stereo unspecified) | -5% (inactive)
O=C(O)CCN1C(=O)C(=O)/C(=C(/O)c2ccccc2)C1c1ccc(Br)cc1 (stereo unspecified) | -4.1% (inactive)
Cc1cccc(C(=O)N(Cc2ccco2)Cc2ccccc2F)c1 | 14.7% (inactive)

SMILES | inhibition
O=C(C(Cc1ccccc1)N1Cc2ccccc2C1=O)N1CCOCC1 (stereo unspecified) | -13.3% (inactive)
Cc1ccc(N2C(=O)C(=O)/C(=C(\O)c3ccc(Cl)cc3)C2c2ccc(O)cc2)cc1Br (stereo unspecified) | -2.4% (inactive)
CCn1c2c(c(=O)n3ncc(C(=O)O)c13)CN(Cc1ccccc1)CC2 | 9.1% (inactive)
O=C(CSc1nnc(-c2ccco2)o1)c1cccc2ccccc12 | -5.2% (inactive)
COc1cccc(Cn2c(=S)[nH]c3c(oc4ccccc43)c2=O)c1 | 3% (inactive)
CCN(C(=O)c1noc2c1CC(C)CC2)c1cccc(C)c1 (stereo unspecified) | -9.6% (inactive)
Cc1onc(-c2ccccc2Cl)c1C(=O)NC1CCCCC1 | 4.7% (inactive)
Cc1ccc(N2C(=O)CSC2c2ccc(C(C)(C)C)cc2)cc1C (stereo unspecified) | -24.8% (inactive)
O=C1C(=O)N(CCCN2CCOCC2)C(c2ccc(Cl)cc2)/C1=C(\O)c1ccccc1 (stereo unspecified) | 6.2% (inactive)
CCOC(=O)C(CC)Oc1ccc2c(=O)c(-c3ccc(OC)c(OC)c3)c(C(F)(F)F)oc2c1 (stereo unspecified) | 7.8% (inactive)
COc1ccccc1-c1c(C)oc2c(CN3CCCCC3C)c(O)ccc2c1=O (stereo unspecified) | -3.9% (inactive)
CC(C)OC(=O)c1c(NC(=O)C2CCCC2)sc2c1CCCC2 | -0.2% (inactive)
Cc1ccc(Oc2c(C(F)(F)F)oc3c(CN4CCC(C)CC4)c(O)ccc3c2=O)cc1 | -2.8% (inactive)
CCOC(=O)c1c(NC(=O)c2cccc(Cl)c2)sc(C)c1C | 6.4% (inactive)
Cc1onc(-c2c(Cl)cccc2Cl)c1C(=O)NC1CCCCC1 | -7.3% (inactive)
Cc1cc(C)n(Cc2c(C(=O)N3CCC(C)CC3)noc2C)n1 | 18.2% (inactive)
Cc1nnc(N2C(=O)C(O)=C(C(=O)c3ccco3)C2c2ccc(Cl)cc2)s1 (stereo unspecified) | 0.1% (inactive)
CC(C)c1ccc(CN(Cc2ccco2)C(=O)c2ccc(F)cc2)cc1 | -3.3% (inactive)
